PubChem BioAssay AID1159580 (chemical genetic matrix, 2015)
The whole screen tested about 5,500 compounds, of which about 2,000 (36%) were called active. Another 18% or so got no clear call; they are omitted. No stated cut-off is given here; in the data, active means normalized growth mostly below about 0.91 (no sharp cut-off); inconclusive means no clear call, values can overlap the other calls; inactive means mostly above about 0.92. This is one part of the list.

Assay: chemical genetic growth profiling, strain panel (AID 1159580);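 further: tested at 20 µM; growth read once vehicle control cultures reached saturation at 30 °C; 1 = growth at the plate median or of vehicle wells; lower values mean less growth of the strain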
Details: S. cerevisiae deletion strains, growth OD

Measured: normalized growth

NCCS(=O)(=O)O
inactive: locus YAL021C, strain ccr4, hits give low values 0.965 | locus YAL026C, strain drs2, hits give low values 0.978 | locus YAL030W, strain snc1, hits give low values 0.981 | locus YAL040C, strain CLN3, hits give low values 1 | locus YBL061C, strain skt5, hits give low values 0.984 | locus YBR009C, strain hhf1, hits give low values 0.981 | locus YBR023C, strain chs3, hits give low values 0.982 | locus YBR171W, strain sec66, hits give low values 0.97 | locus YBR231C, strain swc5, hits give low values 0.983 | locus YBR279W, strain paf1, hits give low values 0.985 | locus YCL011C, strain gbp2, hits give low values 0.965 | locus YCL016C, strain dcc1, hits give low values 0.984 | locus YCL061C, strain MRC1 (second series), hits give low values 1 | locus YCL061C, strain MRC1, hits give low values 0.98 | locus YCL069W, strain vba3, hits give low values 0.976 | locus YCR088W, strain abp1, hits give low values 0.978 | locus YDL005C, strain med2, hits give low values 0.984 | locus YDL040C, strain nat1, hits give low values 0.986 | locus YDR001C, strain nth1, hits give low values 0.983 | locus YDR069C, strain doa4, hits give low values 0.98 | locus YDR137W, strain rgp1, hits give low values 0.971 | locus YDR150W, strain NUM1, hits give low values 1.01 | locus YDR159W, strain sac3, hits give low values 0.952 | locus YDR195W, strain ref2 0.924 | locus YDR297W, strain sur2, hits give low values 0.979 | locus YDR334W, strain swr1, hits give low values 0.948 | locus YDR335W, strain msn5, hits give low values 0.969 | locus YDR363W, strain ESC2, hits give low values 1 | locus YDR392W, strain spt3, hits give low values 0.977 | locus YEL003W, strain gim4, hits give low values 0.975 | locus YEL037C, strain rad23, hits give low values 0.975 | locus YEL061C, strain CIN8 (second series), hits give low values 0.97 | locus YER002W, strain NOP16, hits give low values 0.984 | locus YER015W, strain faa2, hits give low values 0.971 | locus YER016W, strain bim1, hits give low values 0.975 | locus YER111C, strain swi4, hits give low values 0.967 | locus YER155C, strain BEM2 (second series), hits give low values 0.978 | locus YFR010W, strain ubp6, hits give low values 0.959 | locus YGL167C, strain pmr1, hits give low values 0.977 | locus YGL173C, strain kem1, hits give low values 0.971 | locus YGL227W, strain vid30, hits give low values 0.984 | locus YGL240W, strain doc1, hits give low values 0.961 | locus YGL253W, strain hxk2, hits give low values 0.986 | locus YHR013C, strain ard1, hits give low values 0.968 | locus YHR027C, strain rpn1, hits give low values 0.967 | locus YHR030C, strain SLT2, hits give low values 0.943 | locus YHR079C, strain IRE1, hits give low values 0.966 | locus YHR142W, strain chs7, hits give low values 0.964 | locus YJL092W, strain hpr5, hits give low values 0.963 | locus YJL095W, strain BCK1 (second series), hits give low values 0.972 | locus YJL095W, strain BCK1, hits give low values 0.998 | locus YJL115W, strain asf1, hits give low values 0.958 | locus YJL129C, strain trk1, hits give low values 0.961 | locus YJL154C, strain vps35, hits give low values 0.974 | locus YJL164C, strain tpk1, hits give low values 0.986 | locus YJL166W, strain qcr8, hits give low values 0.986 | locus YJL187C, strain SWE1, hits give low values 0.982 | locus YJR066W, strain TOR1, hits give low values 0.92 | locus YJR075W, strain HOC1, hits give low values 0.999 | locus YKL160W, strain elf1, hits give low values 0.983 | locus YKR026C, strain gcn3, hits give low values 0.967 | locus YKR091W, strain srl3, hits give low values 0.979 | locus YLL001W, strain dnm1, hits give low values 0.97 | locus YLL026W, hits give low values 0.982 | locus YLL041C, strain sdh2, hits give low values 0.971 | locus YLR027C, strain aat2, hits give low values 0.981 | locus YLR113W, strain HOG1, hits give low values 1.02 | locus YLR221C, strain rsa3, hits give low values 0.982 | locus YLR258W, strain gsy2, hits give low values 0.987 | locus YLR262C, strain YPT6 (second series), hits give low values 0.99 | locus YLR320W, strain mms22, hits give low values 0.972 | locus YLR342W, strain FKS1, hits give low values 0.985 | locus YLR357W, strain rsc2, hits give low values 0.972 | locus YLR370C, strain arc18, hits give low values 0.981 | locus YLR384C, strain iki3, hits give low values 0.977 | locus YML120C, strain ndi1, hits give low values 0.963 | locus YMR058W, strain fet3, hits give low values 0.97 | locus YMR125W, strain sto1, hits give low values 0.954 | locus YMR129W, hits give low values 0.978 | locus YMR205C, strain PFK2, hits give low values 1 | locus YMR231W, strain pep5, hits give low values 0.985 | locus YMR307W, strain GAS1, hits give low values 1 | locus YNL071W, strain lat1, hits give low values 0.981 | locus YNL128W, strain TEP1, hits give low values 1 | locus YNL153C, strain GIM3, hits give low values 1.04 | locus YNL175C, strain NOP13, hits give low values 1.01 | locus YNL183C, strain NPR1, hits give low values 0.939 | locus YNL197C, strain WHI3, hits give low values 0.993 | locus YNL209W, strain ssb2, hits give low values 0.973 | locus YNL224C, strain SQS1, hits give low values 1 | locus YNL248C, strain rpa49, hits give low values 0.944 | locus YNL322C, strain KRE1 (second series), hits give low values 0.971 | locus YNR049C, strain mso1, hits give low values 0.975 | locus YOR001W, strain rrp6, hits give low values 0.957 | locus YOR070C, strain gyp1, hits give low values 0.992 | locus YOR080W, strain dia2, hits give low values 0.978 | locus YOR083W, strain WHI5 (second series), hits give low values 1.03 | locus YOR083W, strain WHI5, hits give low values 0.976 | locus YOR106W, strain vam3, hits give low values 0.97 | locus YOR231W, strain MKK1, hits give low values 0.954 | locus YOR265W, strain rbl2, hits give low values 0.976 | locus YOR270C, strain vph1, hits give low values 0.949 | locus YOR290C, strain snf2, hits give low values 0.999 | locus YPL051W, strain arl3, hits give low values 0.99 | locus YPL055C, strain LGE1, hits give low values 1 | locus YPL078C, strain atp4, hits give low values 0.966 | locus YPL106C, strain sse1, hits give low values 0.947 | locus YPL240C, strain hsp82, hits give low values 0.994 | locus YPL241C, strain CIN2, hits give low values 1 | locus YPL256C, strain CLN2, hits give low values 0.957
